Experimental data published in the supplement of paper PMC7411054.

What was measured:
Conditions in all cases: treatment time: 24 h
[1] = system: A549-GM130-SQSTM1; experiment: lowest phenotypically active concentration; higher = less potent
Procedure, shortened: (§1)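 The reporter lines, fifteen in total and built by gene editing in A549, HepG2 and WPMY1 cells, used BFP for segmentation alongside GFP and RFP/FusionRed markers. Each was treated at 0.3, 1, 3 or 9 µM for 24 h in four wells and then imaged live, with live-cell features normalised to solvent control wells. Deviation meant ≥3 of 4 wells beyond the 95th percentile of control Euclidean distances; reproducibility meant a median replicate Pearson correlation above the 95th percentile of non-replicates. Only conditions meeting both were scored as phenotypically active.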

[2] = system: A549-ACTB-RAB5A; experiment: phenotypically active (imaging signature differs from DMSO and reproducible) at any of 0.3-9 uM (binary (1 = active, 0 = inactive)); higher = active
Procedure, shortened: as §1

[3] = system: A549-CANX-COX4; experiment: as above
Procedure, shortened: as §1

[4] = system: A549-GM130-SQSTM1; experiment: as above
Procedure, shortened: as §1

[5] = system: A549-TP53BP1-CLTA; experiment: as above
Procedure, shortened: as §1

[6] = system: A549-TUBA1B-RELA; experiment: as above
Procedure, shortened: as §1

[7] = system: HepG2-ACTB-RAB5A; experiment: as above
Procedure, shortened: as §1

[8] = system: HepG2-CANX-COX4; experiment: as above
Procedure, shortened: as §1

[9] = system: HepG2-GM130-SQSTM1; experiment: as above
Procedure, shortened: as §1

[10] = system: HepG2-TP53BP1-CLTA; experiment: as above
Procedure, shortened: as §1

[11] = system: HepG2-TUBA1B-RELA; experiment: as above
Procedure, shortened: as §1

[12] = system: WPMY1-ACTB-RAB5A; experiment: as above
Procedure, shortened: as §1

[13] = system: WPMY1-CANX-COX4; experiment: as above
Procedure, shortened: as §1

[14] = system: WPMY1-GM130-SQSTM1; experiment: as above
Procedure, shortened: as §1

[15] = system: WPMY1-TP53BP1-CLTA; experiment: as above
Procedure, shortened: as §1

[16] = system: WPMY1-TUBA1B-RELA; experiment: as above
Procedure, shortened: as §1

[17] = system: WPMY1-GM130-SQSTM1; experiment: lowest phenotypically active concentration; higher = less potent
Procedure, shortened: as §1

[18] = system: HepG2-ACTB-RAB5A; experiment: as above
Procedure, shortened: as §1

[19] = system: WPMY1-CANX-COX4; experiment: as above
Procedure, shortened: as §1

Row | SMILES | lowest phenotypically active concentration [1] [µM] | phenotypically active [2] | phenotypically active [3] | phenotypically active [4] | phenotypically active [5] | phenotypically active [6] | phenotypically active [7] | phenotypically active [8] | phenotypically active [9] | phenotypically active [10] | phenotypically active [11] | phenotypically active [12] | phenotypically active [13] | phenotypically active [14] | phenotypically active [15] | phenotypically active [16] | lowest phenotypically active concentration [17] [µM] | lowest phenotypically active concentration [18] [µM] | lowest phenotypically active concentration [19] [µM]
1 | CCc1ccc(/C=C/C(=O)Nc2ccc(C(C)=O)cc2)o1 [Heclin] | 9 | 0 (inactive) | 0 (inactive) | 1 (active) | 0 (inactive) | 1 (active) | 0 (inactive) | 0 (inactive) | 0 (inactive) | 0 (inactive) | 0 (inactive) | 0 (inactive) | 0 (inactive) | 0 (inactive) | 0 (inactive) | 0 (inactive) | – | – | –
2 | CC(C)NCC(O)COc1ccc(CC(N)=O)cc1 (stereo not given) [atenolol-()] | 9 | 0 (inactive) | 0 (inactive) | 1 (active) | 0 (inactive) | 0 (inactive) | 0 (inactive) | 0 (inactive) | 0 (inactive) | 0 (inactive) | 0 (inactive) | 0 (inactive) | 0 (inactive) | 1 (active) | 1 (active) | 0 (inactive) | 9 | – | –
3 | Nc1ncnc2c1ncn2[C@@H]1O[C@H](CO)[C@@H](O)[C@H]1O [Adenosine] | – | 0 (inactive) | 0 (inactive) | 0 (inactive) | 0 (inactive) | 0 (inactive) | 1 (active) | 0 (inactive) | 0 (inactive) | 0 (inactive) | 0 (inactive) | 0 (inactive) | 0 (inactive) | 0 (inactive) | 0 (inactive) | 0 (inactive) | – | 9 | –
4 | CO[C@H]1C=CO[C@@]2(C)Oc3c(C)c(O)c4c(O)c(c(/C=N/N5CCN(C)CC5)c(O)c4c3C2=O)NC(=O)C(C)=CC=C[C@H](C)[C@H](O)[C@@H](C)[C@@H](O)[C@@H](C)[C@H](OC(C)=O)[C@@H]1C [Rifampicin] | 9 | 0 (inactive) | 0 (inactive) | 1 (active) | 0 (inactive) | 0 (inactive) | 0 (inactive) | 1 (active) | 0 (inactive) | 0 (inactive) | 0 (inactive) | 0 (inactive) | 0 (inactive) | 0 (inactive) | 0 (inactive) | 0 (inactive) | – | – | –
5 | CCOc1nc(NC(=O)Cc2cc(OC)ccc2OC)cc(N)c1C#N | – | 0 (inactive) | 0 (inactive) | 0 (inactive) | 0 (inactive) | 1 (active) | 0 (inactive) | 0 (inactive) | 0 (inactive) | 0 (inactive) | 0 (inactive) | 0 (inactive) | 0 (inactive) | 0 (inactive) | 0 (inactive) | 0 (inactive) | – | – | –
6 | Cc1cc(C(=O)Nc2cccc(C(=O)Nc3cccc(C(F)(F)F)c3)c2)on1 | – | 0 (inactive) | 0 (inactive) | 0 (inactive) | 0 (inactive) | 0 (inactive) | 0 (inactive) | 1 (active) | 0 (inactive) | 0 (inactive) | 0 (inactive) | 0 (inactive) | 0 (inactive) | 0 (inactive) | 0 (inactive) | 0 (inactive) | – | – | –
7 | CC(C)N(CCCNC(=O)Nc1ccc(C(C)(C)C)cc1)C[C@H]1O[C@@H](n2cc(Br)c3c(N)ncnc32)[C@H](O)[C@@H]1O | – | 0 (inactive) | 0 (inactive) | 0 (inactive) | 1 (active) | 0 (inactive) | 1 (active) | 1 (active) | 1 (active) | 1 (active) | 1 (active) | 1 (active) | 1 (active) | 1 (active) | 1 (active) | 1 (active) | 9 | 3 | 3
8 | O=C(O)[C@H]1CCCC[C@H]1C(=O)N1CCc2ccccc2[C@H]1CN1C(=O)c2ccccc2C1=O | – | 0 (inactive) | 0 (inactive) | 0 (inactive) | 0 (inactive) | 0 (inactive) | 1 (active) | 0 (inactive) | 1 (active) | 0 (inactive) | 1 (active) | 0 (inactive) | 0 (inactive) | 0 (inactive) | 0 (inactive) | 0 (inactive) | – | 9 | –
9 | Cc1c(C)c2c(c(C)c1O)CC[C@@](C)(CCC[C@H](C)CCC[C@H](C)CCCC(C)C)O2 [Tocopherol (R,S)] | – | 0 (inactive) | 0 (inactive) | 0 (inactive) | 0 (inactive) | 0 (inactive) | 0 (inactive) | 1 (active) | 0 (inactive) | 0 (inactive) | 0 (inactive) | 0 (inactive) | 0 (inactive) | 0 (inactive) | 0 (inactive) | 0 (inactive) | – | – | –
10 | O=C1NN(c2ccc(F)c(Cl)c2)C(=O)/C1=C\c1ccc([N+](=O)[O-])o1 | 3 | 0 (inactive) | 0 (inactive) | 1 (active) | 0 (inactive) | 0 (inactive) | 0 (inactive) | 0 (inactive) | 0 (inactive) | 0 (inactive) | 0 (inactive) | 0 (inactive) | 1 (active) | 1 (active) | 0 (inactive) | 0 (inactive) | 9 | – | 9
11 | S=c1[nH]cnc2nc[nH]c12 [mercaptopurine] | – | 0 (inactive) | 0 (inactive) | 0 (inactive) | 0 (inactive) | 0 (inactive) | 1 (active) | 1 (active) | 0 (inactive) | 0 (inactive) | 1 (active) | 0 (inactive) | 1 (active) | 1 (active) | 0 (inactive) | 1 (active) | 9 | 9 | 9
12 | Clc1ccc(C(c2ccc(Cl)cc2)[n+]2ccn(CC(OCc3ccc(Cl)cc3Cl)c3ccc(Cl)cc3Cl)c2)cc1 (stereo not given) [Calmidazolium chloride] | – | 0 (inactive) | 0 (inactive) | 0 (inactive) | 0 (inactive) | 0 (inactive) | 1 (active) | 0 (inactive) | 0 (inactive) | 0 (inactive) | 1 (active) | 0 (inactive) | 1 (active) | 1 (active) | 0 (inactive) | 1 (active) | 3 | 3 | 3
13 | O=c1c(O)c(-c2ccc(O)cc2)oc2cc(O)cc(O)c12 [Kaempferol] | 9 | 0 (inactive) | 0 (inactive) | 1 (active) | 0 (inactive) | 0 (inactive) | 0 (inactive) | 0 (inactive) | 0 (inactive) | 0 (inactive) | 0 (inactive) | 0 (inactive) | 1 (active) | 1 (active) | 1 (active) | 0 (inactive) | 9 | – | 9
14 | O=C(/C=C/c1ccc(O)cc1)c1ccc(O)cc1O [Isoliquiritigenin] | – | 0 (inactive) | 0 (inactive) | 0 (inactive) | 0 (inactive) | 1 (active) | 0 (inactive) | 0 (inactive) | 1 (active) | 0 (inactive) | 0 (inactive) | 0 (inactive) | 1 (active) | 0 (inactive) | 1 (active) | 0 (inactive) | – | – | 9
15 | CC(C)(C)c1ccc(C(=O)Nc2cn3cc(-n4ccnc4)ccc3n2)cc1 | – | 0 (inactive) | 0 (inactive) | 0 (inactive) | 0 (inactive) | 0 (inactive) | 1 (active) | 0 (inactive) | 0 (inactive) | 0 (inactive) | 0 (inactive) | 0 (inactive) | 0 (inactive) | 0 (inactive) | 0 (inactive) | 0 (inactive) | – | 3 | –
16 | Nc1nnc(Sc2ncc([N+](=O)[O-])s2)s1 | – | 0 (inactive) | 0 (inactive) | 0 (inactive) | 0 (inactive) | 1 (active) | 0 (inactive) | 0 (inactive) | 0 (inactive) | 0 (inactive) | 0 (inactive) | 0 (inactive) | 0 (inactive) | 0 (inactive) | 0 (inactive) | 0 (inactive) | – | – | –
17 | CCCCCCCCCCCCC/C=C/[C@H](O)[C@H](N)CO [D-erythro-Sphingosine (synthetic)] | 9 | 0 (inactive) | 0 (inactive) | 1 (active) | 0 (inactive) | 0 (inactive) | 0 (inactive) | 0 (inactive) | 0 (inactive) | 0 (inactive) | 0 (inactive) | 0 (inactive) | 0 (inactive) | 1 (active) | 0 (inactive) | 0 (inactive) | 9 | – | –
